Read-out in experiment [1]: Transforming growth factor beta 1 (TGFb1), TGFB1 (gene 7040)
Description: BSK_KF3CT_TGFb1: BioMAP Diversity Plus: KF3CT Assay for Transforming growth factor beta 1 (TGFb1) Biomarker Activity (AID 2283072). The conditions noted are these: primary human keratinocytes with fibroblasts; actives raise or lower the signal. The gist of the method:
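ELISA quantifies TGF-b1 at 24 h post-dose in a primary human skin co-culture of keratinocytes and fibroblasts, with gain or loss judged against DMSO. Parallel SRB total-protein staining flags overt cytotoxicity.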

Read-out in experiment [2]: C-C motif chemokine 2 (Homo sapiens) (UniProt P13500)
The experiment in a line: BSK_KF3CT_MCP1: BioMAP Diversity Plus: KF3CT Assay for Monocyte Chemoattractant Protein 1 (MCP1/CCL2) Biomarker Activity (AID 2283073). The conditions noted are these: primary human keratinocytes with fibroblasts; actives raise or lower the signal. The gist of the method: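 Keratinocytes and foreskin fibroblasts were co-cultured, dosed with chemical, and sampled 24 h later. MCP-1 was quantified by ELISA, and the endpoint was analyzed with bidirectional fitting using DMSO as negative control.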

Read-out in experiment [3]: Matrix Metallopeptidase 9 (MMP9), MMP9 (gene 4318)
Description: BSK_KF3CT_MMP9: BioMAP Diversity Plus: KF3CT Assay for Matrix Metallopeptidase 9 (MMP9) Biomarker Activity (AID 2283074).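 For AC50: MMP9 protein level quantified by ELISA in the co-culture.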 The note with it: primary human keratinocytes with fibroblasts; actives raise or lower the signal. The gist of the method:
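MMP-9 quantified by ELISA after 24 h chemical treatment of primary human skin keratinocyte/fibroblast co-cultures; gain or loss fitted against DMSO, with parallel SRB staining (0.1% SRB, 560 nm) for overt cytotoxicity.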

Read-out in experiment [4]: urokinase plasminogen activator (uPA), PLAU (gene 5328)
Description: BSK_KF3CT_uPA: BioMAP Diversity Plus: KF3CT Assay for urokinase plasminogen activator (uPA) Biomarker Activity (AID 2283075). The conditions noted are these: primary human keratinocytes with fibroblasts; actives raise or lower the signal. The gist of the method: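 ELISA read-out of uPA 24 h after dosing human skin keratinocytes co-cultured with foreskin fibroblasts. Signal change fitted both ways relative to DMSO; sulforhodamine B on parallel cultures marks overt cytotoxicity.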

Read-out in experiment [5]: CD40, CD40 (gene 958)
Description: BSK_LPS_CD40: BioMAP Diversity Plus: LPS Assay for CD40 Biomarker Activity (AID 2283076). The note with it: primary human HUVEC with PBMC; actives raise or lower the signal. The gist of the method:
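CD40 signal, measured by ELISA, is fitted in both directions relative to DMSO vehicle. The system is an LPS-driven human vascular primary co-culture of endothelial cells and PBMC, sampled 24 h after compound addition.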

Read-out in experiment [6]: E-selectin (Homo sapiens) (UniProt P16581)
Description: BSK_LPS_Eselectin: BioMAP Diversity Plus: LPS Assay for Eselectin Biomarker Activity (AID 2283077). The note with it: primary human HUVEC with PBMC; actives raise or lower the signal. A digest of the protocol:
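Signal of E-selectin, detected by ELISA, served as the endpoint; cells were umbilical vein endothelium with PBMC, read 24 h after treatment. DMSO defined baseline, and both increases and decreases were fitted.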

Read-out in experiment [7]: Interleukin-8 (IL8), CXCL8 (gene 3576)
Description: BSK_LPS_IL8: BioMAP Diversity Plus: LPS Assay for Interleukin-8 (IL8) Biomarker Activity (AID 2283078). The conditions noted are these: primary human HUVEC with PBMC; actives raise or lower the signal. A digest of the protocol:
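Endothelial cells and PBMC from human donors are co-cultured, treated with chemicals and LPS, then assayed for IL-8 by ELISA after 24 h. Parallel SRB staining (0.1% SRB after 10% TCA fixation, 560 nm) flags cytotoxicity.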

A short description of experiment [8]: BSK_LPS_SRB: Viability Assessment in the BioMAP Diversity Plus: LPS Assay (AID 2283079).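 Note: total protein by sulforhodamine B absorbance as a cytotoxicity measure; measured one day after compound addition; fitted in both directions against DMSO so loss or gain of signal counts.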 The note with it: primary human HUVEC with PBMC. A digest of the protocol:
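Overt cytotoxicity was gauged by sulforhodamine B total-protein staining in a primary human vascular endothelial and mononuclear cell co-culture 24 h post-dosing. Activity was fitted in both directions relative to DMSO.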

Read-out in experiment [9]: Interleukin-1 alpha (IL1a), IL1A (gene 3552)
The experiment in a line: BSK_LPS_IL1a: BioMAP Diversity Plus: LPS Assay for Interleukin-1 alpha (IL1a) Biomarker Activity (AID 2283080). The conditions noted are these: primary human HUVEC with PBMC; actives raise or lower the signal. The gist of the method: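 Measured: IL-1 alpha via ELISA at 24 h in LPS-activated human umbilical vein endothelium–PBMC co-culture. Baseline: DMSO, bidirectional fitting.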

Read-out in experiment [10]: Monocyte Chemoattractant Protein-1 (MCP1), CCL2 (gene 6347)
Description: BSK_LPS_MCP1: BioMAP Diversity Plus: LPS Assay for Monocyte Chemoattractant Protein-1 (MCP1) Biomarker Activity (AID 2283081).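 For AC50: secreted MCP-1 protein quantified by ELISA in culture supernatant.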 The conditions noted are these: primary human HUVEC with PBMC; actives raise or lower the signal. A digest of the protocol: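 LPS-stimulated HUVEC/PBMC co-culture; chemical, 24 h; MCP-1 by ELISA; bidirectional fit vs DMSO; cytotoxicity via SRB (0.1% stain, 10% TCA fix, 560 nm) in parallel wells.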

Experiment [11] is described as follows: BSK_LPS_PGE2: BioMAP Diversity Plus: LPS Assay for Prostaglandin E2 (PGE2) Biomarker Activity (AID 2283082).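 For AC50: secreted prostaglandin E2 measured by ELISA in LPS-stimulated co-culture.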 The conditions noted are these: primary human HUVEC with PBMC; actives raise or lower the signal. A digest of the protocol:
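PGE2 release measured by ELISA in an LPS-activated co-culture of human umbilical vein endothelial cells and peripheral blood mononuclear cells, read at 24 h post-dosing. DMSO served as baseline for bidirectional curve fitting.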

Read-out in experiment [12]: Macrophage colony-stimulating factor (MCSF), CSF1 (gene 1435)
The experiment in a line: BSK_LPS_MCSF: BioMAP Diversity Plus: LPS Assay for Macrophage colony-stimulating factor (MCSF) Biomarker Activity (AID 2283083). The note with it: primary human HUVEC with PBMC; actives raise or lower the signal. The gist of the method:
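Compound is added to a human vascular primary co-culture of umbilical vein endothelium and blood mononuclear cells. After 24 h, M-CSF is quantified by ELISA. Signal changes are fitted in both directions against DMSO.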

Read-out in experiment [13]: Tissue Factor, F3 (gene 2152)
The experiment in a line: BSK_LPS_TissueFactor: BioMAP Diversity Plus: LPS Assay for Tissue Factor Biomarker Activity (AID 2283084). The conditions noted are these: primary human HUVEC with PBMC; actives raise or lower the signal. The gist of the method: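 In this co-culture system of umbilical vein endothelium with PBMC, stimulated with LPS, cell-surface CD142 is detected by ELISA at 24 h. Endpoint values derive from bidirectional fitting, DMSO serving as baseline.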

Read-out in experiment [14]: Tumor necrosis factor (Homo sapiens) (UniProt P01375)
The experiment in a line: BSK_LPS_TNFa: BioMAP Diversity Plus: LPS Assay for Tumour Necrosis Factor alpha (TNFa) Biomarker Activity (AID 2283085).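 For AC50: TNFa protein level quantified by ELISA in the co-culture.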 The note with it: primary human HUVEC with PBMC; actives raise or lower the signal. The gist of the method:
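TNFa was quantified by ELISA in LPS-activated co-cultures of human endothelial cells and PBMC, 24 h post-dosing. Both increases and decreases versus DMSO were fitted.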

Read-out in another experiment: CD38, CD38 (gene 952)
The experiment in a line: BSK_SAg_CD38: BioMAP Diversity Plus: SAg Assay for CD38 Biomarker Activity (AID 2283087). The note with it: primary human HUVEC with PBMC; actives raise or lower the signal. The gist of the method: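 CD38 quantified by ELISA (fluorescence) in a superantigen-activated endothelial cell–PBMC co-culture at 24 h post-dose. Activity fitted in both directions relative to DMSO; parallel SRB and Alamar Blue cytotoxicity read-outs.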

Read-out in experiment [15]: CD40, CD40 (gene 958)
The experiment in a line: BSK_SAg_CD40: BioMAP Diversity Plus: SAg Assay for CD40 Biomarker Activity (AID 2283088). The note with it: primary human HUVEC with PBMC; actives raise or lower the signal. The gist of the method:
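Fluorescence ELISA read-out of CD40 from umbilical vein endothelium plus peripheral blood mononuclear cells, sampled 24 h after dosing. Values come from bidirectional curve fitting with DMSO as baseline.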

Read-out in the next experiment: CD69, CD69 (gene 969)
Description: BSK_SAg_CD69: BioMAP Diversity Plus: SAg Assay for CD69 Biomarker Activity (AID 2283089).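 For AC50: cell surface CD69 protein quantified by ELISA with fluorescence detection.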 The conditions noted are these: primary human HUVEC with PBMC; actives raise or lower the signal. A digest of the protocol:
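Values derive from bidirectional fitting relative to DMSO vehicle. Cells: umbilical vein endothelium plus peripheral blood mononuclear cells, treated 24 h before fluorescent ELISA for CD69.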

Read-out in experiment [16]: Monocyte Chemoattractant Protein-1 (MCP1), CCL2 (gene 6347)
The experiment in a line: BSK_SAg_MCP1: BioMAP Diversity Plus: SAg Assay for Monocyte Chemoattractant Protein-1 (MCP1) Biomarker Activity (AID 2283090). The conditions noted are these: primary human HUVEC with PBMC; actives raise or lower the signal. A digest of the protocol:
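Values derive from bidirectional fitting of ELISA-measured MCP1 against DMSO controls. Readings were taken 24 h after dosing human vascular endothelial cells co-cultured with peripheral blood mononuclear cells under superantigen stimulation.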

Read-out in experiment [17]: E-selectin (Homo sapiens) (UniProt P16581)
The experiment in a line: BSK_SAg_Eselectin: BioMAP Diversity Plus: SAg Assay for Eselectin Biomarker Activity (AID 2283091). The note with it: primary human HUVEC with PBMC; actives raise or lower the signal. The gist of the method: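 Primary human endothelial cells and peripheral blood mononuclear cells were co-cultured and exposed to chemical for 24 hours. E-selectin levels were then quantified by ELISA, with bidirectional curve fitting normalised to DMSO controls.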

Read-out in experiment [18]: Vascular cell adhesion molecule 1 (VCAM1), VCAM1 (gene 7412)
The experiment in a line: BSK_LPS_VCAM1: BioMAP Diversity Plus: LPS Assay for Vascular cell adhesion molecule 1 (VCAM1) Biomarker Activity (AID 2283086). The note with it: primary human HUVEC with PBMC; actives raise or lower the signal. A digest of the protocol: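 VCAM-1 quantified by ELISA in an LPS-activated co-culture of human endothelial cells and peripheral blood mononuclear cells, read 24 h post-treatment. Fitted in both directions versus DMSO; parallel SRB staining flags overt cytotoxicity.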

Active and inactive are the calls of the source. Rule for the calls: active = hit-call score of the fitted dose curve at least 0.9, where 1 is the maximum; inactive = score below 0.9.

Tumor necrosis factor (Homo sapiens), sequence (P01375 whole entry, looked up): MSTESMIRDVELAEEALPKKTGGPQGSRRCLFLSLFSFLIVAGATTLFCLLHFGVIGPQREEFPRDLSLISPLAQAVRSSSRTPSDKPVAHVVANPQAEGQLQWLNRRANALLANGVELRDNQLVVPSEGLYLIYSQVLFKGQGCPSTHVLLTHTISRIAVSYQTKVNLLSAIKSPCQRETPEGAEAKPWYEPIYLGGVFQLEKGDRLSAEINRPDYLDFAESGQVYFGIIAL
E-selectin (Homo sapiens), sequence (P16581 whole entry, looked up): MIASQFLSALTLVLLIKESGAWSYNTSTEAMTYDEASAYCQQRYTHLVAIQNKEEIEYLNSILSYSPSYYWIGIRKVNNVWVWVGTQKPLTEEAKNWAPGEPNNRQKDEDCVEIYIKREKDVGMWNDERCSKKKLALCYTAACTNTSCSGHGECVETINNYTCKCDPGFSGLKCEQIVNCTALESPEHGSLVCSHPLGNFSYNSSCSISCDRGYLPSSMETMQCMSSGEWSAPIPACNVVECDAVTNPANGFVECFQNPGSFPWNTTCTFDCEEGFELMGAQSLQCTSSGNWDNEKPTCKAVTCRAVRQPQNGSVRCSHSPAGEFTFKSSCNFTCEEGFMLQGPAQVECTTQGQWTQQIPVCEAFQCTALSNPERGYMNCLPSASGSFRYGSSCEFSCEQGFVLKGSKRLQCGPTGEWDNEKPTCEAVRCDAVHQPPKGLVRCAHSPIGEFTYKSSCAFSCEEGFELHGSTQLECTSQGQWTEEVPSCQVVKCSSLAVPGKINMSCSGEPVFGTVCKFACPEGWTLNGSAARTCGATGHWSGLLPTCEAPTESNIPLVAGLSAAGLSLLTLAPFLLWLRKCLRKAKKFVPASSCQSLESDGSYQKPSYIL

On to `CCC(=C(c1ccc(O)cc1)c1ccc(OCCN(C)C)cc1)c1ccccc1`, for which the AC50 – broadly, the concentration giving half of the maximal activity seen – is 9.8 µM (active) in [1]; 10.2 µM (active) in experiment [2]; 8.87 µM (active) in experiment [3]; 11.8 µM (active) in experiment [4]; 7.71 µM (active) in the experiment with CD40, CD40 (gene 958) [5]; 19.8 µM (active) in [6]. For the same compound, the AC50 in experiment [7] was 13.3 µM (active); in [8], 9.13 µM (active); in experiment [9] it was 8.66 µM (active); in [10] it was 9.72 µM (active); in experiment [11], 19.8 µM (active); in experiment [12], 7.5 µM (active). For the same compound, the concentration at half-maximal activity (AC50) is 13 µM (active) in experiment [13]; 13.6 µM (active) in experiment [14]; 8.38 µM (active) in the experiment with CD38, CD38 (gene 952); 11.1 µM (active) with CD40, CD40 (gene 958) [15]; 9.48 µM (active) with CD69, CD69 (gene 969); 11.1 µM (active) in experiment [16]. The AC50 in experiment [17] is 18.7 µM (active).

For `CC(=O)CC(C)(C)O`, the outcome in experiment [1] is “inactive”; in [2], “inactive”; in experiment [3], “inactive”; in [4], “inactive”; with CD40, CD40 (gene 958) [5], “inactive”; in experiment [6], “inactive”. Besides, the result in experiment [7], in experiment [8], in experiment [9], in experiment [10], in experiment [11] and in [12] was inactive. The outcome was “inactive” in experiment [13]; “inactive” in [14]; “inactive” in the experiment with CD38, CD38 (gene 952); “inactive” with CD40, CD40 (gene 958) [15]; “inactive” with CD69, CD69 (gene 969); “inactive” in experiment [16]. In experiment [17], the outcome was inactive.

Consider `COC(=O)CCCCC(=O)OC`, for which the outcome in [1] is “inactive”; in experiment [2] it was “inactive”; in experiment [3], “inactive”; in experiment [4] it was “inactive”; in the experiment with CD40, CD40 (gene 958) [5], “inactive”; in experiment [6] it was “inactive”. Further, the result in [7], in experiment [8], in experiment [9], in experiment [10], in experiment [11] and in [13] was inactive. The outcome in [14] is “inactive”; in experiment [18] it was “inactive”; with CD38, CD38 (gene 952) it was “inactive”; with CD40, CD40 (gene 958) [15] it was “inactive”; in the experiment with CD69, CD69 (gene 969) it was “inactive”; in experiment [16], “inactive”. Besides, the outcome in experiment [17] was inactive.

Values taken from PubChem BioAssay (EPA / NIEHS).
